1 sequence from article PMC7862700, “An all-to-all approach to the identification of sequence-specific readers for epigenetic DNA modifications on cytosine” can be followed below.

Holding throughout (assay): DAPPL (digital affinity profiling via proximity ligation, sequencing); 10 mM Tris-HCl pH 7.5, 50 mM NaCl, 1 mM DTT, 4% glycerol, room temperature, 30 min; GST-TFs on glutathione beads, 16-mer random dsDNA library, 0.1% formaldehyde crosslink after washing; high values mean tight binding
One test has as its target T1, FEV (Homo sapiens, UniProt Q99581 1-238).
T1 sequence: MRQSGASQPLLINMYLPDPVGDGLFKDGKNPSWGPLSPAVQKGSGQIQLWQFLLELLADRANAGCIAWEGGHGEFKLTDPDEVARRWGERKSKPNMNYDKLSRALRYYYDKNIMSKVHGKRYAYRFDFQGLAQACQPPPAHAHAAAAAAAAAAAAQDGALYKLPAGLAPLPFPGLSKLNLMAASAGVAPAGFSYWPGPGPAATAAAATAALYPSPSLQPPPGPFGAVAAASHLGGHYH
The conditions noted are these: protein: recombinant; tags: N-terminal GST; dsDNA, one strand shown. The essentials: (§1)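 Beads coated with glutathione captured GST-fused human transcription factors that had been expressed in yeast, and the factors were then given DNA barcodes and pooled with a tag-only sample. The pools were incubated with 200 nmole of a random double-stranded 16-mer DNA library in Tris/NaCl/DTT/glycerol buffer for 30 min at room temperature, washed, crosslinked with 0.1% formaldehyde and proximity-ligated with BsaI/T4 ligase at 37 °C for 1 h. PCR amplification and Illumina NextSeq500 sequencing came last. Binding signal is each hexamer's read frequency for a factor divided by its frequency for the tag-only sample.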

The next test deals with ETV5 (Homo sapiens, UniProt P41161 1-510). The conditions noted are these: protein: recombinant; tags: N-terminal GST; dsDNA, one strand shown. The essentials: as §1
ETV5, sequence (P41161 whole entry): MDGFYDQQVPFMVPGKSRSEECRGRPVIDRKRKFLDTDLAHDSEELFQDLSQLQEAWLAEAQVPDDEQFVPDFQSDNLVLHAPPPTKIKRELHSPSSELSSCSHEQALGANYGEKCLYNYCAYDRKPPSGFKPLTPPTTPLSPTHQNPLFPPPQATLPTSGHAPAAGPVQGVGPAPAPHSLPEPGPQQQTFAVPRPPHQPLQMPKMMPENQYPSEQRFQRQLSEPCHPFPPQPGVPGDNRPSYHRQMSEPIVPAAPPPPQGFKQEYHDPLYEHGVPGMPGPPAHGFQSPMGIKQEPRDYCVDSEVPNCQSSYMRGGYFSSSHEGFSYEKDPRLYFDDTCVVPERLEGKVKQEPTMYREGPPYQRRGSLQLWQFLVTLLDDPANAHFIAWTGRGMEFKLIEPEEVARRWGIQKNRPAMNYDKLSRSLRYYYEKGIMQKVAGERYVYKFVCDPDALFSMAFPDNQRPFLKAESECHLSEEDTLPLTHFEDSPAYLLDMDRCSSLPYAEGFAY
Another test addresses HSF1 (Homo sapiens, UniProt Q00613 1-529). The conditions noted are these: protein: recombinant; tags: N-terminal GST; chain copies: 3; dsDNA, one strand shown. The essentials:
as §1

The next test has as its target T2, SPIC (Homo sapiens, UniProt Q8N5J4 1-248).
T2 sequence: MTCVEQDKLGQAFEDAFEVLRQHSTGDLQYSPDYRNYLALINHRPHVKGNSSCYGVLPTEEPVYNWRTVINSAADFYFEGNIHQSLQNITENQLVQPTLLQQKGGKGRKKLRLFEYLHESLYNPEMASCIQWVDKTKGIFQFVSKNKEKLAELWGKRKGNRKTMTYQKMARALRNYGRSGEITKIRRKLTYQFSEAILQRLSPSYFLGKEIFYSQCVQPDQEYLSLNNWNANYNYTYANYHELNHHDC
The conditions noted are these: protein: recombinant; tags: N-terminal GST; dsDNA, one strand shown. The essentials: as §1

In a further test the target is ELF4 (Homo sapiens, UniProt Q99607 1-663). The following applies: protein: recombinant; tags: N-terminal GST; dsDNA, one strand shown. The essentials: as §1
ELF4, sequence (Q99607 whole entry): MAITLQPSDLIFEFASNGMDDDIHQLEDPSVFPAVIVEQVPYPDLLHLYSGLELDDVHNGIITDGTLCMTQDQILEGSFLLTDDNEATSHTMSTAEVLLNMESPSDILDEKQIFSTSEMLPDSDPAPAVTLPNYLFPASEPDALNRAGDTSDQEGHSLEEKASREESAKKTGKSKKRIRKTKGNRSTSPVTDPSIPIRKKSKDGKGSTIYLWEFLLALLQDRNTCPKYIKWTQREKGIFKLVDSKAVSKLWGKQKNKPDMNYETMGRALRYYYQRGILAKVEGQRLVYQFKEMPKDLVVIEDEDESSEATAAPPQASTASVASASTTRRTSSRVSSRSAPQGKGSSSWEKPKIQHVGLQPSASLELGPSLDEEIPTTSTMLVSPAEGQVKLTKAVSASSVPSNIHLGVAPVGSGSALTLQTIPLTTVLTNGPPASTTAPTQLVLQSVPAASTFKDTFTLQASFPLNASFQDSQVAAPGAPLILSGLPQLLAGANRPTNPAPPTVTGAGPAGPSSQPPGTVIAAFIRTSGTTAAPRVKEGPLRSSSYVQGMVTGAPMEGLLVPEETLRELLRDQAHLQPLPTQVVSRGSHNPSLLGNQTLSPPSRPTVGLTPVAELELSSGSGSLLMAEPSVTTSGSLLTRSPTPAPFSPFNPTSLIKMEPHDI
A further test addresses T3, ELK4 (Homo sapiens, UniProt P28324-2 1-405).
T3 sequence: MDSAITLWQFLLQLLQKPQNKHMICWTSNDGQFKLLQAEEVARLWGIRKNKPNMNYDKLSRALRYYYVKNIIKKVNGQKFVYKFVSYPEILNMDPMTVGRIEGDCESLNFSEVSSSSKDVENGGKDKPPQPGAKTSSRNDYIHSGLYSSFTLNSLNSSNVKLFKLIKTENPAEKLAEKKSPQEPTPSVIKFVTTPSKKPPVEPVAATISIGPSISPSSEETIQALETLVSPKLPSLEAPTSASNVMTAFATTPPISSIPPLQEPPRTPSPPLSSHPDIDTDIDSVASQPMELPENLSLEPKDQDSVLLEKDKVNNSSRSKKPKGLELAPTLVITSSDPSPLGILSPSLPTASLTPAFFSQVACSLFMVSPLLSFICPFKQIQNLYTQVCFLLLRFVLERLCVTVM
The following applies: protein: recombinant; tags: N-terminal GST; dsDNA, one strand shown. The essentials:
as §1

Another test concerns the target T4, ETV2 (Homo sapiens, UniProt O00321 1-342).
T4 sequence: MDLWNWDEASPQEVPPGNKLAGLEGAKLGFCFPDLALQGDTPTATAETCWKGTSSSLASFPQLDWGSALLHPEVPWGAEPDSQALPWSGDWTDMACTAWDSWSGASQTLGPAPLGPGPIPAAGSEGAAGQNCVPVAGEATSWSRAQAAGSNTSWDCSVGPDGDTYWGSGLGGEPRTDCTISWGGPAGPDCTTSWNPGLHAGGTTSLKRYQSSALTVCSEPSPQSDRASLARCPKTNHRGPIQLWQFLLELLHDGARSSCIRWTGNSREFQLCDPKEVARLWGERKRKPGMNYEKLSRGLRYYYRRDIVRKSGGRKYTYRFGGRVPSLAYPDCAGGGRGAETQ
The following applies: protein: recombinant; tags: N-terminal GST; dsDNA, one strand shown. In outline: as §1

The target of the next test is T5, ELF3 (Homo sapiens, UniProt P78545 1-371).
T5 sequence: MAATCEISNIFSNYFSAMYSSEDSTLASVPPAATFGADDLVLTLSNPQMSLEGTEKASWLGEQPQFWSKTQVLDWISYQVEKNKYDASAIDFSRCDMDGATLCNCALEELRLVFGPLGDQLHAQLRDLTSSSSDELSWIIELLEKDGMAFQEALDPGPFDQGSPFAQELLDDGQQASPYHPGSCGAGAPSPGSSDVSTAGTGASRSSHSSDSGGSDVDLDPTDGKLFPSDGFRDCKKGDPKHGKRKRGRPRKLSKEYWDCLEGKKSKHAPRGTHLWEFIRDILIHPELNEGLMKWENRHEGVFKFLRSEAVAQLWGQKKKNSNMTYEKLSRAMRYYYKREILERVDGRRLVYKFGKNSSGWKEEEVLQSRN
The following applies: protein: recombinant; tags: N-terminal GST; dsDNA, one strand shown. The essentials: as §1

The next test concerns the target CRX (Homo sapiens, UniProt O43186 1-299). The following applies: protein: recombinant; tags: N-terminal GST; dsDNA, one strand shown. The essentials: as §1
The next test addresses ETV1 (Homo sapiens, UniProt P50549 1-477). The following applies: protein: recombinant; tags: N-terminal GST; dsDNA, one strand shown. The essentials:
as §1

The next test concerns the target T6, ERF (Homo sapiens, UniProt P50548 1-548).
T6 sequence: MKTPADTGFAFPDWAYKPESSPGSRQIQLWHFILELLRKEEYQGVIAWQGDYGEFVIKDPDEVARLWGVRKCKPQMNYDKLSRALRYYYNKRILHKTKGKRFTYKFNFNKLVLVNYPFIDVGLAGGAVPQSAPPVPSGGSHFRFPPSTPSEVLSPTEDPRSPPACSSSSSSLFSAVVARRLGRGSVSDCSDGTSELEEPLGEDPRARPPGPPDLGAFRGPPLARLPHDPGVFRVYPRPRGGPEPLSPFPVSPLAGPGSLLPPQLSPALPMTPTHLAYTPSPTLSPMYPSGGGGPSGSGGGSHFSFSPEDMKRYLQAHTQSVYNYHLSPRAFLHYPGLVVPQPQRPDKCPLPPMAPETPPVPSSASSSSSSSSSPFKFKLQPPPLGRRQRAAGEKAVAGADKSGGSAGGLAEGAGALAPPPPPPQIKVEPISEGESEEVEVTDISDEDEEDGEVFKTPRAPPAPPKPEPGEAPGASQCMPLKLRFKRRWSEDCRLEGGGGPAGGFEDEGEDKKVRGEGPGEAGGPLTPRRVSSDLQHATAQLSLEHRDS
The conditions noted are these: protein: recombinant; tags: N-terminal GST; dsDNA, one strand shown. The essentials:
as §1

A further test has as its target T7, ETV3L (Homo sapiens, UniProt Q6ZN32 1-361).
T7 sequence: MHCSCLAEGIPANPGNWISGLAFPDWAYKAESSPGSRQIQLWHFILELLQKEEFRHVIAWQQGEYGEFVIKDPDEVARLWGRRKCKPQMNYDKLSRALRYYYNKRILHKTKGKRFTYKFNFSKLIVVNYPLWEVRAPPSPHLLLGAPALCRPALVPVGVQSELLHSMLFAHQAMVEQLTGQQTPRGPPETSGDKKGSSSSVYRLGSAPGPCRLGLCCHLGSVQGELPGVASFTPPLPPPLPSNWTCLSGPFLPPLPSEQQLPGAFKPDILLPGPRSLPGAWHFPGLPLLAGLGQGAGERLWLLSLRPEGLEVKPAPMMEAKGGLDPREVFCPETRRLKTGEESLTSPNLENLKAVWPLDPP
The following applies: protein: recombinant; tags: N-terminal GST; dsDNA, one strand shown. The essentials: as §1

A further test addresses T8, ETS2 (Homo sapiens, UniProt P15036 1-469).
T8 sequence: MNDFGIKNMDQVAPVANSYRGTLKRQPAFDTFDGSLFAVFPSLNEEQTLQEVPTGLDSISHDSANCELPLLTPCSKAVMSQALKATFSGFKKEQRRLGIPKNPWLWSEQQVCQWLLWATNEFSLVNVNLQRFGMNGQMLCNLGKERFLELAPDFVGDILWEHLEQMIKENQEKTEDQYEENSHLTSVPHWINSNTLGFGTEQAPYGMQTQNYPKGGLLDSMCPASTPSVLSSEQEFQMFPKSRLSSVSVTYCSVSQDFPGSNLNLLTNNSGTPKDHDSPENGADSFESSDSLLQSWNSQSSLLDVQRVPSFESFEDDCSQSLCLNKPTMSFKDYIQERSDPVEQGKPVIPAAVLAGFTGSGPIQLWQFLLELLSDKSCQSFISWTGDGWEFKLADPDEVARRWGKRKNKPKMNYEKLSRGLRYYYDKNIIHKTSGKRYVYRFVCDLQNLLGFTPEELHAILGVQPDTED
The following applies: protein: recombinant; tags: N-terminal GST; dsDNA, one strand shown. In outline:
as §1

The next test has as its target T9, SPDEF (Homo sapiens, UniProt O95238 1-335).
T9 sequence: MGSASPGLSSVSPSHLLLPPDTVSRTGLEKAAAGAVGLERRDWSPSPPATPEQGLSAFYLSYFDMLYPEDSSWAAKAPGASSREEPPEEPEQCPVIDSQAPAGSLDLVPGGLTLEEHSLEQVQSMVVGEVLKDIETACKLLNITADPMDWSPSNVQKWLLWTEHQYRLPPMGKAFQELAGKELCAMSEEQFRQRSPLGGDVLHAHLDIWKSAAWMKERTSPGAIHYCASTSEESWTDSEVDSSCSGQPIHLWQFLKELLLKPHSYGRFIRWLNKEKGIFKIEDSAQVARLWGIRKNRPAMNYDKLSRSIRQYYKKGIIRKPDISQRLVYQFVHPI
The following applies: protein: recombinant; tags: N-terminal GST; dsDNA, one strand shown. The essentials: as §1

In a further test the target is T10, ETV7 (Homo sapiens, UniProt Q9Y603 1-341).
T10 sequence: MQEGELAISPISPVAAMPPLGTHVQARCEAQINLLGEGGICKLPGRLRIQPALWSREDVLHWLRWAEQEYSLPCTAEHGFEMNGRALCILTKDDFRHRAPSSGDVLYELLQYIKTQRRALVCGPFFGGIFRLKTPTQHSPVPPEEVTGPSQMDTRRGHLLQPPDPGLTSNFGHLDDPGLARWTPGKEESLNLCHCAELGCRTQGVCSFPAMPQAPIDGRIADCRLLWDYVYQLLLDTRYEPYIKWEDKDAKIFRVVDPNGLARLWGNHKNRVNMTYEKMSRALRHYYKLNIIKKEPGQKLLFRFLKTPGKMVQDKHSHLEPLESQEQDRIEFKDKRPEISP
The following applies: protein: recombinant; tags: N-terminal GST; dsDNA, one strand shown. In outline: as §1

For the next test, the target named is T11, ELF5 (Homo sapiens, UniProt Q9UKW6-2 1-255).
T11 sequence: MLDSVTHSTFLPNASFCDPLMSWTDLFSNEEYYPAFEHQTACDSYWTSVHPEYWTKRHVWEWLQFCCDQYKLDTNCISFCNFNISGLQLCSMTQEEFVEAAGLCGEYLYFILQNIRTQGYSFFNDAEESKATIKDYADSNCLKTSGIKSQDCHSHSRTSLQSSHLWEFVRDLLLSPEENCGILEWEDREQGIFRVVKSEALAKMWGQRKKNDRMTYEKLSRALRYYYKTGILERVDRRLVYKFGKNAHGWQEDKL
The following applies: protein: recombinant; tags: N-terminal GST; dsDNA, one strand shown. The essentials:
as §1

For another test, the target named is T12, ETV3 (Homo sapiens, UniProt P41162-2 1-143).
T12 sequence: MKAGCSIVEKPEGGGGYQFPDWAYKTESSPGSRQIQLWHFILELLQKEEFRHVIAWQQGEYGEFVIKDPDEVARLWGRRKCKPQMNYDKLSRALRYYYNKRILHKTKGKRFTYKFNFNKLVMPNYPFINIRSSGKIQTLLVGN
The conditions noted are these: protein: recombinant; tags: N-terminal GST; dsDNA, one strand shown. In outline:
as §1

Another test has as its target ETV6 (Homo sapiens, UniProt P41212 1-452). The conditions noted are these: protein: recombinant; tags: N-terminal GST; dsDNA, one strand shown. The essentials:
as §1

ETV6, sequence (P41212 whole entry): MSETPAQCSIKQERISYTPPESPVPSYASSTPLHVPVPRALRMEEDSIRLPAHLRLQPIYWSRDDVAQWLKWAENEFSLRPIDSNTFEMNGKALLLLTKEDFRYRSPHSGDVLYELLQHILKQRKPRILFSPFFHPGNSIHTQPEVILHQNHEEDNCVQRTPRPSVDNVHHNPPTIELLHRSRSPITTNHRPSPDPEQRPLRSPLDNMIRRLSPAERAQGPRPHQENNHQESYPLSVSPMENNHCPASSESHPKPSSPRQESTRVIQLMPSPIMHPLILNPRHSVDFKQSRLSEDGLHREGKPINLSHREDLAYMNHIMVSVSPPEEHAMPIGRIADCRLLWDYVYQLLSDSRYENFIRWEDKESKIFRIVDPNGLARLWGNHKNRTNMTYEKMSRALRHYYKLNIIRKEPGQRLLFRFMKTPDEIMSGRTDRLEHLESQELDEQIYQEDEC
HSF1, sequence (Q00613 whole entry): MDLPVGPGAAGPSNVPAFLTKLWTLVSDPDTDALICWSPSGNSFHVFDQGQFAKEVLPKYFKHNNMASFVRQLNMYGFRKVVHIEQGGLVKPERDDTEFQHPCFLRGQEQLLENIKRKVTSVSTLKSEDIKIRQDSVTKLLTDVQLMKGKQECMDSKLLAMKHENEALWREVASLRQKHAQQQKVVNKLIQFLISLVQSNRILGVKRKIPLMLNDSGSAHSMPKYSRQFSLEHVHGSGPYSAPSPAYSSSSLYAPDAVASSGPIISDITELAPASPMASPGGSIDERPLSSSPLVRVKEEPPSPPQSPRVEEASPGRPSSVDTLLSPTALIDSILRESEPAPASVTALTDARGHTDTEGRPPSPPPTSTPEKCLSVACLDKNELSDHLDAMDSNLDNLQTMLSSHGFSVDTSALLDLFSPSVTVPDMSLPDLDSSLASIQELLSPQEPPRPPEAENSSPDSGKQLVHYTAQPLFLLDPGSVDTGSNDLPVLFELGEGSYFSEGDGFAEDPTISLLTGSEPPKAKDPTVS
CRX, sequence (O43186 whole entry): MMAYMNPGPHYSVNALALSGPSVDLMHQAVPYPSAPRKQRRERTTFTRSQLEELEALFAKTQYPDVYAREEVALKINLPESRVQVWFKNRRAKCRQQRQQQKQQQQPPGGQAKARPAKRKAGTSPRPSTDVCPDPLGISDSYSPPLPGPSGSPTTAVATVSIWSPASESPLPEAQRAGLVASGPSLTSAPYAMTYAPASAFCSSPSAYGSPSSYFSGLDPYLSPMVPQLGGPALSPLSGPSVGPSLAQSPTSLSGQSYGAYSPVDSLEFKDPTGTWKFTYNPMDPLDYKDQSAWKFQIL
ETV1, sequence (P50549 whole entry): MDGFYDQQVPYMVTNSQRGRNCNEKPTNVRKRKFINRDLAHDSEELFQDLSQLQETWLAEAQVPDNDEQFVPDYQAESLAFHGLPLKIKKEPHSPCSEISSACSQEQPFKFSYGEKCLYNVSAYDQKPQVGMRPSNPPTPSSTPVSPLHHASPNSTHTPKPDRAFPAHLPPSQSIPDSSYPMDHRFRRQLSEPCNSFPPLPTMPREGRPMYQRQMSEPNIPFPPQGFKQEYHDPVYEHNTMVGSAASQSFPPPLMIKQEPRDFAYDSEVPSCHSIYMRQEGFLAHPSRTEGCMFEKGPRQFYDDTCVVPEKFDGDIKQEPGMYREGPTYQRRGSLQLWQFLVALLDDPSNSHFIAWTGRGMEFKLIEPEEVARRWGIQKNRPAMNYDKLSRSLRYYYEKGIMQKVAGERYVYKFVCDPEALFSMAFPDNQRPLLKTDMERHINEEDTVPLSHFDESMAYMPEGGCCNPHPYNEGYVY

Take CTGATA: the binding signal with FEV is 1.14 fold enrichment (6-mer frequency, TF over GST control); with ETV5, 1.18 fold enrichment (6-mer frequency, TF over GST control); in the test with HSF1, 1.18 fold enrichment (6-mer frequency, TF over GST control); with SPIC, 1.11 fold enrichment (6-mer frequency, TF over GST control); with ELF4, 1.19 fold enrichment (6-mer frequency, TF over GST control); with ELK4 it was 1.35 fold enrichment (6-mer frequency, TF over GST control). Besides, the binding signal with ETV2 was 1.15 fold enrichment (6-mer frequency, TF over GST control); with ELF3 it was 1.13 fold enrichment (6-mer frequency, TF over GST control); with CRX, 1.26 fold enrichment (6-mer frequency, TF over GST control); in the test with ETV1 it was 1.13 fold enrichment (6-mer frequency, TF over GST control); in the test with ERF it was 1.16 fold enrichment (6-mer frequency, TF over GST control); with ETV3L it was 1.21 fold enrichment (6-mer frequency, TF over GST control). In addition, the binding signal was 1.17 fold enrichment (6-mer frequency, TF over GST control) in the test with ETS2; 1.15 fold enrichment (6-mer frequency, TF over GST control) with SPDEF; 1.08 fold enrichment (6-mer frequency, TF over GST control) with ETV7; 1.2 fold enrichment (6-mer frequency, TF over GST control) in the test with ELF5; 1.26 fold enrichment (6-mer frequency, TF over GST control) with ETV3; 1.06 fold enrichment (6-mer frequency, TF over GST control) with ETV6.
